Data from paper PMC7826789 (International Journal of Molecular Sciences, 2021).

system: T1, IKK-alpha; conditions: Compound Concentration (nM):1000
T1 construct: gene CHUK
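Note: KINOMEscan scanMAX binding as percent activity remaining versus control; lower means stronger binding.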

Compound	Percent Control [%]
COc1ccc2c(-c3ccnc(Nc4cccc(OC(F)(F)F)c4)n3)cnn2n1 [GW810372X]	83
CCS(=O)(=O)c1ccc(OC)c(Nc2ncc(-c3cccc(OC)c3)o2)c1 [GW580509X]	100
CC1=C(C(=O)Nc2ccc3[nH]ncc3c2)C(c2ccc3ccccc3c2)CC(=O)N1 (stereo not drawn) [GSK270822A]	69
COc1cccc(-c2c[nH]c3c(N/N=C/c4ccncc4)ncnc23)c1 [GW814408X]	87
Cl.O=C(Nc1ccc(Oc2ccc3[nH]c(NC(=O)c4ccco4)nc3c2)cc1)Nc1cc(C(F)(F)F)ccc1F [GW683134A]	24
COC(=O)Nc1nc2ccc(Oc3ccc(NC(=O)Nc4cc(C(F)(F)F)ccc4F)cc3)cc2s1.Cl [GW693917A]	86
COc1cc(N2CCN(C(C)C)CC2)ccc1Nc1nc(Nc2ccc(F)cc2C(=O)NC[C@@H](O)CO)c2cc[nH]c2n1 [GSK1392956A]	100
COc1cc2ncn(-c3cc(O[C@H](C)c4ccccc4Cl)c(C(N)=O)s3)c2cc1OC [GSK237701A]	83
Cl.c1ccc(Cc2nc3ccc(Nc4ncnc5ccccc45)cc3[nH]2)cc1 [GR269666A]	100
COc1cc(C)c(N(C)C(=O)CN(C)C)cc1Nc1nc(Nc2cccc(F)c2C(N)=O)c2cc[nH]c2n1 [GSK2219385]	100
NS(=O)(=O)c1ccc(N/N=C2\C(=O)Nc3ccc(C(=O)NCCc4c[nH]cn4)cc32)cc1 [GW300660X]	85
CCS(=O)(=O)c1ccc(OC)c(Nc2ncc(-c3cccc(F)c3)o2)c1 [GW621970X]	100
CN(C)CCNC(=O)Nc1ccc(N(C)c2ccnc(Nc3ccc(CS(C)(=O)=O)cc3)n2)cc1.Cl [GW830900A]	100
COc1cc(/C=N/Nc2ncnc3[nH]ncc23)ccc1O [GW578748X]	14
COc1ccc2cc(-c3c(-c4ccncc4)nc(-c4ccc(S(C)(=O)=O)cc4C)n3C)ccc2c1 [SB-633825]	57
COc1ccc(COc2ccc(Cc3cnc(N)nc3N)cc2OC)cc1 [GW632580X]	94
COc1cccc(-n2ncc3c(N/N=C/c4ccncc4)ncnc32)c1 [GW784752X]	98

Compound	Percent Control [%]
CN(C)c1cc2c(Nc3ccc4c(cnn4Cc4ccccc4)c3)ncnc2cn1 [GW282974X]	92
Cc1cc(O)cc(C)c1/C=C/c1cncc(C(N)=O)c1 [GW435821X]	100
NS(=O)(=O)c1ccc(N/N=C2\C(=O)Nc3ccc(-c4cnco4)cc32)cc1 [GW276655]	55
O=C(Nc1n[nH]c2nc(-c3ccc(O)cc3)c(Br)cc12)C1CC1 [SB-725317]	100
NS(=O)(=O)c1ccc(Nc2ncc(-c3ccccc3)o2)cc1 [GW572399X]	90
Cl.O=C(O[C@H]1CN[C@H](C#Cc2cc3ncnc(Nc4ccc5c(cnn5Cc5ccccc5)c4)c3s2)C1)N1CCOCC1 [GSK200398A]	100
COc1ccccc1-c1cc(/C=C2\C(=O)Nc3ncc(Br)cc32)cc(Br)c1O [GW442130X]	100
CC1=C(C(=O)Nc2ccc3[nH]ncc3c2)C(c2ccc(Cl)c(Cl)c2)CC(=O)N1 (stereo not drawn) [GSK299115A]	81
COc1cc2ncnc(Nc3ccc4c(cnn4Cc4ccccc4)c3)c2cc1OC.Cl [GW282449A]	100
O=C1Nc2ccc(C(=O)c3ccco3)cc2C1=Cc1cc(Cl)c(O)c(Cl)c1 [GW406108X]	96
CC(C)COC(=O)c1ccc2c(c1)/C(=C/Nc1ccc(S(N)(=O)=O)cc1)C(=O)N2 [GW416981X]	69
Cl.O=S1CCN(Cc2ccc(-c3ccc4ncnc(Nc5ccc(OCc6ccccc6)c(F)c5)c4c3)o2)CC1 [GW576924A]	100
CCn1c(-c2nonc2N)nc2c(C#CC(C)(C)O)nc(OCCNC)cc21.Cl [GSK949675]	91
COc1cc(C=NNc2ncnc3c2cnn3-c2ccccc2)ccc1O [GW513184X]	100
Cl.O=C(Nc1ccc(Oc2ccc3[nH]c(NC(=O)c4ccccc4)nc3c2)cc1)Nc1cc(C(F)(F)F)ccc1F [GW709042A]	75
Nc1ncnc2occ(-c3ccc(NC(=O)Nc4cc(C(F)(F)F)ccc4F)cc3)c12 [GW770249X]	18
